From the supplement of paper PMC9334596 come the findings set out here.

Values joined by “and” are separate entries in the source; they are usually repeats but may differ in a detail not shown here. Identical values can stand only once. In all, about 5,300 compounds were measured (“PER2::LUC luminescence relative to vehicle control”: median about 0.96, highest 2% from about 1.3 on). The full list was thinned out, with the highest values kept by preference.

This experiment concerns mPer2Luc MEF. Put plainly: PER2::LUC luminescence relative to vehicle control (fold of vehicle); higher = higher PER2::LUC reporter signal. The following applies: 10 µM. The essentials:
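The value is PER2::LUC luminescence expressed as fold of vehicle control. Mouse embryonic fibroblasts carrying the mPer2Luc reporter were seeded at ~3000 cells per well in 384-well plates and grown in DMEM with 10% FBS at 37 °C and 5% CO2. Compounds from commercial libraries were added at 10 μM 48 h after seeding, and luminescence was read with the ONE-Glo luciferase assay system 24 h and 30 h after treatment, followed by an alamarBlue viability assay.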

Take `O=c1c2ccccc2nc2n1CCc1c-2[nH]c2ccccc12`: the “PER2::LUC luminescence” value is, setting by setting: (time after treatment 24 h) 1.36; (time after treatment 30 h) 1.51.

Turning to `CCCCOC(=O)c1ccc(N)cc1`, the “PER2::LUC luminescence” value was 1.06 and 1.09 (time after treatment 24 h); 1.28 and 1.2 (time after treatment 30 h).

For `CC(C)c1c2cc(-c3ccnc(NC4CCC(NC5CCOCC5)CC4)n3)ccc2nn1C` (stereo not given), the “PER2::LUC luminescence” value runs as follows: (time after treatment 24 h) 0.008; (time after treatment 30 h) 0.002.

Consider `CCCCOc1ccc(C(=O)Nc2ccc(F)cc2F)cc1`, for which the “PER2::LUC luminescence” value worked out at 1.29 (time after treatment 24 h) and 1.34 (time after treatment 30 h).

On to `COc1cc(/C=C/C(=O)O)cc(OC)c1OC`, for which the “PER2::LUC luminescence” value worked out at 0.994 (time after treatment 24 h) and 0.955 (time after treatment 30 h).

Turning to `CN1CCc2ccccc2Cc2[nH]c3ccccc3c2CC1`, the “PER2::LUC luminescence” value (time after treatment 24 h) stood at 1.11 and the “PER2::LUC luminescence” value (time after treatment 30 h) was 0.824.

As for `O=C(O)c1cc(-c2ccccc2)nc2ccccc12`, the “PER2::LUC luminescence” value runs as follows: (time after treatment 24 h) 0.91; (time after treatment 30 h) 1.12.

On to `O=C1OC(C=Cc2ccccc2)=NC1=Cc1cccnc1`, for which the “PER2::LUC luminescence” value was determined as 1.03 (time after treatment 24 h) and 1.05 (time after treatment 30 h).

For the molecule `N[C@@H](C(=O)N[C@@H]1C(=O)N2C(C(=O)O)=C(CSc3cn[nH]n3)CS[C@H]12)c1ccc(O)cc1`, the “PER2::LUC luminescence” value (time after treatment 24 h) is 1 and the “PER2::LUC luminescence” value (time after treatment 30 h) was found to be 0.912.

As to `COC(=O)C(O)CCn1cnc2c(N)ncnc21` (stereo not given), the “PER2::LUC luminescence” value (time after treatment 24 h) was determined as 0.95 and the “PER2::LUC luminescence” value (time after treatment 30 h) was 0.999.

Turning to `CCN(CC)CCNC(=O)c1cc(S(C)(=O)=O)ccc1OC`, the “PER2::LUC luminescence” value runs as follows: (time after treatment 24 h) 0.984; (time after treatment 30 h) 0.88.

Turning to `OCCOCCN1CCN(C(c2ccccc2)c2ccccc2)CC1`, the “PER2::LUC luminescence” value was found to be 0.939 (time after treatment 24 h) and 0.9 (time after treatment 30 h).

Consider `COc1c(O)cc(O)c2c(=O)cc(-c3ccccc3)oc12`, for which the “PER2::LUC luminescence” value is, setting by setting: (time after treatment 24 h) 1.03; (time after treatment 30 h) 1.02.

As to `CC1(C)S[C@@H]2[C@H](NC(=O)Cc3ccccc3)C(=O)N2[C@H]1C(=O)O`, the “PER2::LUC luminescence” value was 1.06 and 1.17 (time after treatment 24 h); 1.72 and 0.949 (time after treatment 30 h).

For `Cc1ncc([N+](=O)[O-])n1C`, the “PER2::LUC luminescence” value is 1.13 (time after treatment 24 h) and 0.998 (time after treatment 30 h).

Regarding `COCCOc1nc(N)c2[nH]c(=O)n(Cc3ccccc3)c2n1`, the “PER2::LUC luminescence” value stood at 1.21 (time after treatment 24 h) and 1.13 (time after treatment 30 h).

Turning to `O=C(O)c1ccc(S(=O)(=O)N(Cl)Cl)cc1`, the “PER2::LUC luminescence” value runs as follows: (time after treatment 24 h) 0.921; (time after treatment 30 h) 1.67.

With `Cc1o[nH]c(=O)c1CCC(N)C(=O)O` (stereo not given), the “PER2::LUC luminescence” value reads like this: (time after treatment 24 h) 0.959; (time after treatment 30 h) 0.829.

As to `O=C(Nc1ccc(C(=O)O)c(O)c1)c1ccccc1`, the “PER2::LUC luminescence” value reads like this: (time after treatment 24 h) 1.03; (time after treatment 30 h) 1.13.

Consider `Cn1c2ncnc-2c(O)n(C)c1=O`, for which the “PER2::LUC luminescence” value worked out at 1.14 (time after treatment 24 h) and 1.18 (time after treatment 30 h).

With `O=C(O)c1cccc(-c2noc(-c3ccccc3F)n2)c1`, the “PER2::LUC luminescence” value reads like this: (time after treatment 24 h) 1.69; (time after treatment 30 h) 2.11.

Regarding `COc1cc(OC)cc(C(=O)Nc2ccc(Cl)c(-c3nc4ccc(N(C)C)cc4[nH]3)c2)c1`, the “PER2::LUC luminescence” value is, setting by setting: (time after treatment 24 h) 0.977; (time after treatment 30 h) 1.35.

Turning to `COc1cnc(NS(=O)(=O)c2ccc(N)cc2)nc1`, the “PER2::LUC luminescence” value (time after treatment 24 h) turned out to be 0.926 and the “PER2::LUC luminescence” value (time after treatment 30 h) was 1.

`Oc1cc(O)cc(/C=C/c2ccc(O)c(O)c2)c1`: the “PER2::LUC luminescence” value came out at 1.15 (time after treatment 24 h) and 1.09 (time after treatment 30 h).

Take `Cn1nnc(-c2ccc(-c3ccc(N4C[C@H](CO)OC4=O)cc3F)cn2)n1`: the “PER2::LUC luminescence” value was 1.39 and 1.4 (time after treatment 24 h); 1.56 and 1.53 (time after treatment 30 h).

Turning to `C[C@@H](O)[C@H]1C(=O)N2C(C(=O)O)=C(SC3CN(C4=NCCS4)C3)[C@H](C)[C@H]12`, the “PER2::LUC luminescence” value worked out at 1.03 (time after treatment 24 h) and 1.01 (time after treatment 30 h).

Take `COc1cc(CC(=O)O)ccc1O`: the “PER2::LUC luminescence” value reads like this: (time after treatment 24 h) 0.99; (time after treatment 30 h) 0.874.

Regarding `O=C(O)CCc1c(C(=O)O)[nH]c2cc(Cl)cc(Cl)c12`, the “PER2::LUC luminescence” value is, setting by setting: (time after treatment 24 h) 1.03; (time after treatment 30 h) 0.901.

On to `COc1ccc(-c2coc3c(O)c(O)c(OC)cc3c2=O)cc1`, for which the “PER2::LUC luminescence” value by setting is: (time after treatment 24 h) 1.31; (time after treatment 30 h) 1.23.

For `CC(C)(C)OC(=O)N1CCC(OCc2nc(-c3ccncc3)no2)CC1`, the “PER2::LUC luminescence” value came to 0.986 (time after treatment 24 h) and 0.843 (time after treatment 30 h).

With `CC1CCC(C(C)C)C(O)C1` (racemic), the “PER2::LUC luminescence” value runs as follows: (time after treatment 24 h) 1.02; (time after treatment 30 h) 1.25.

As for `NCCCCCCCCCCNCCCN`, the “PER2::LUC luminescence” value came to 0.962 (time after treatment 24 h) and 0.892 (time after treatment 30 h).

As for `CC(=O)OCC(=O)[C@@]12OC3(CCCC3)O[C@@H]1C[C@H]1[C@@H]3CCC4=CC(=O)C=C[C@]4(C)[C@@]3(F)[C@@H](O)C[C@@]12C`, the “PER2::LUC luminescence” value reads like this: (time after treatment 24 h) 0.828; (time after treatment 30 h) 1.13.

On to `COc1ccc(C(=O)c2ccccc2C(=O)O)c(O)c1`, for which the “PER2::LUC luminescence” value reads like this: (time after treatment 24 h) 1.19; (time after treatment 30 h) 0.841.

For `NC(=O)c1ncn([C@@H]2O[C@H](CO)[C@@H](O)[C@H]2O)c1N`, the “PER2::LUC luminescence” value was 1.32 and 0.733 (time after treatment 24 h); 1.18 and 0.988 (time after treatment 30 h).

Take `C[C@@H]1CCO[C@H]2Cn3cc(C(=O)NCc4ccc(F)cc4F)c(=O)c(O)c3C(=O)N12`: the “PER2::LUC luminescence” value by setting is: (time after treatment 24 h) 1.35 and 1.15; (time after treatment 30 h) 1.4 and 1.2.

For `O=c1c(-c2ccc(O)cc2)coc2cc(O[C@@H]3O[C@H](CO)[C@@H](O)[C@H](O)[C@H]3O)cc(O)c12`, the “PER2::LUC luminescence” value runs as follows: (time after treatment 24 h) 1.3; (time after treatment 30 h) 1.32.

In the case of `CC1(C)CC(NC(=O)C(=O)Nc2ccc(Br)cc2)CC(C)(C)N1`, the “PER2::LUC luminescence” value (time after treatment 24 h) worked out at 0.875 and the “PER2::LUC luminescence” value (time after treatment 30 h) was 0.928.

Turning to `CC(=O)CCCCn1cnc2c1c(=O)n(C)c(=O)n2C`, the “PER2::LUC luminescence” value is 0.931 (time after treatment 24 h) and 0.944 (time after treatment 30 h).

For the molecule `O=C(O)/C=C/C=C/c1ccc2c(c1)OCO2`, the “PER2::LUC luminescence” value (time after treatment 24 h) was 1.07 and the “PER2::LUC luminescence” value (time after treatment 30 h) worked out at 1.03.

In the case of `NCCc1c[nH]cn1`, the “PER2::LUC luminescence” value (time after treatment 24 h) is 0.832 and 0.572; the “PER2::LUC luminescence” value (time after treatment 30 h) was 0.983 and 0.838.

For `CCN(CC)CCOC(=O)c1ccc(N)cc1`, the “PER2::LUC luminescence” value was 1.07 and 0.897 (time after treatment 24 h); 1.58 and 0.928 (time after treatment 30 h).

Take `COc1ccc(-c2cc(=O)c3ccc(O)cc3o2)cc1`: the “PER2::LUC luminescence” value turned out to be 1.19 (time after treatment 24 h) and 1.23 (time after treatment 30 h).

As for `CC1=C(/C=C/C(C)=C/C=C/C(C)=C\CO)C(C)(C)CCC1`, the “PER2::LUC luminescence” value was 1.08 (time after treatment 24 h) and 1.03 (time after treatment 30 h).

For `O=C(/C=C/c1ccc(O)cc1)CC(=O)/C=C/c1ccc(O)cc1`, the “PER2::LUC luminescence” value was found to be 1.1 (time after treatment 24 h) and 1.07 (time after treatment 30 h).

`N/C(=N\C(=O)c1nc(Cl)c(N)nc1N)NCc1ccccc1`: the “PER2::LUC luminescence” value runs as follows: (time after treatment 24 h) 1.08; (time after treatment 30 h) 0.986.

As for `N#Cc1cc(-c2ccnc(Nc3ccc(N4CCOCC4)cc3)n2)ccc1OC1CCOCC1`, the “PER2::LUC luminescence” value by setting is: (time after treatment 24 h) 0.507; (time after treatment 30 h) 0.584.

As for `O=[N+]([O-])c1cn(CCN2CCOCC2)cn1`, the “PER2::LUC luminescence” value (time after treatment 24 h) was 0.977 and the “PER2::LUC luminescence” value (time after treatment 30 h) stood at 0.974.

Take `O=C(Nc1ccc(C(F)(F)F)cn1)c1cccc2cccnc12`: the “PER2::LUC luminescence” value (time after treatment 24 h) came to 1.02 and the “PER2::LUC luminescence” value (time after treatment 30 h) was 1.03.

`NC(=O)c1cccc2ncc(-c3ccc(Cl)cc3)nc12`: the “PER2::LUC luminescence” value (time after treatment 24 h) is 1.12 and the “PER2::LUC luminescence” value (time after treatment 30 h) amounted to 1.16.
